Only some compounds are listed: those with a hit (about 11% of all), similar ones and a draw of the others.
JMJD2A Tudor inh: blocks the human JMJD2A Tudor domain. O75164. AlphaScreen JMJD2A-Tudor / H3K4me3 peptide binding. Potency, µM (top dose mostly 114 µM), inactives show top-dose activity change, negative = inhibition, usual class: inhibitors. 390,000 tested, 4.4% active; also: % is scaled to controls: 0 for no effect and ±100 for the full control effect; nearly all actives have a fitted effect of over 50% in size
Target sequence (O75164 whole entry, looked up, the tested form may be a part): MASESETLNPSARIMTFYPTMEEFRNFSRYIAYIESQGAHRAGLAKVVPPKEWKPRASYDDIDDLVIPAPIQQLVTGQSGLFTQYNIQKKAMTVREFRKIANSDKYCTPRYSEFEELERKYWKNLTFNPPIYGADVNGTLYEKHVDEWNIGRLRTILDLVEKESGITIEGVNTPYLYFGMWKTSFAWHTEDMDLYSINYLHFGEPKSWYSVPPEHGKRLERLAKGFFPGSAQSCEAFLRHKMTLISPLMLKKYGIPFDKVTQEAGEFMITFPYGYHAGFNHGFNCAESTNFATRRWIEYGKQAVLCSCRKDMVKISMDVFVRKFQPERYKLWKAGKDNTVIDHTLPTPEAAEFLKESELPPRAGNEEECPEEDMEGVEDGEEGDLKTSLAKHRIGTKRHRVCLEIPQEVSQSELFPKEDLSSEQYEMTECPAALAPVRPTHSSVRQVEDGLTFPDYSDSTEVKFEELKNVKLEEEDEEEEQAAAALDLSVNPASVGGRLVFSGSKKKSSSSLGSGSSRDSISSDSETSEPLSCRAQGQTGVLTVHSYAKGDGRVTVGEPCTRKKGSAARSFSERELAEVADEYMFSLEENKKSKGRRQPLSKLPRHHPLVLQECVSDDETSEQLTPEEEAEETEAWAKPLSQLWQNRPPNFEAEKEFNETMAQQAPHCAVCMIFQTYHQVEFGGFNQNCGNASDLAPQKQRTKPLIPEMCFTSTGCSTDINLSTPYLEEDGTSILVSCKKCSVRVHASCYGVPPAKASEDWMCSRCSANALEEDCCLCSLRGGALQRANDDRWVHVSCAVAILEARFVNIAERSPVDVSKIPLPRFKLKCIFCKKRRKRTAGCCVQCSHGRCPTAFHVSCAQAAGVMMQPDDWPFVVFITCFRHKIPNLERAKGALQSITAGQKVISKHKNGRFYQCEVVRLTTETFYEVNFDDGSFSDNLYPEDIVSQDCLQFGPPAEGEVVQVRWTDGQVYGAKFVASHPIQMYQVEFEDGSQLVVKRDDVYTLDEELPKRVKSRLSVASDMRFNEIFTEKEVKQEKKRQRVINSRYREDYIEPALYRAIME
G9a block: blocks human histone lysine methyltransferase G9a; AID 504332; 350,000 tested, 8.8% active; Potency, µM (highest dose often 102 µM), for the others: top-dose activity, negative = inhibition, most hits filed as inhibitors; Q96KQ7; G9a H3K9 monomethylation, AlphaScreen, 2 h; also: % is scaled to controls: 0 for no effect and ±100 for the full control effect; nearly all actives have a fitted effect of over 75% in size
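Using a bead-based AlphaScreen, monomethylated H3K9 product from 2 h room-temperature reactions (G9a 20 nM, peptide 500 nM, SAM 20 uM) was detected with 0.5 ug/mL rabbit anti-H3K9me1 antibody.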
BAZ2B block: BAZ2B (human) inhibition. Q9UIF8. AlphaScreen BAZ2B-H3K14Ac peptide displacement. Potency, µM (series often up to 114 µM), without a hit: at the highest dose activity change, negative = inhibition, usual class: inhibitors. 360,000 tested, 4.4% active. AID 504333; also: % is scaled to controls: 0 for no effect and ±100 for the full control effect; nearly all actives have a fitted effect of over 60% in size
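In this displacement format the biotinylated H3(5-23) peptide acetylated at Lys14 serves as ligand at 50 nM, with BAZ2B at 50 nM in PBS pH 7.4 containing 0.01% Tween-20. Donor and acceptor beads are 10 ug/mL final.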
L3MBTL1 inh: L3MBTL1 (human) inhibition; Q9Y468; AlphaScreen L3MBTL1–H3K9me1 peptide binding; Potency, µM (series often up to 57.1 µM), for inactives: top-dose activity, negative = inhibition, usual class: inhibitors; 230,000 tested, 0.66% active; also: % is scaled to controls: 0 for no effect and ±100 for the full control effect; nearly all actives have a fitted effect of over 60% in size
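L3MBTL1 50 nM + b-AHA-H3(1-15)K9me1 75 nM, 30 min RT; compound added, 30 min RT; streptavidin donor/Ni-chelate acceptor beads 10 ug/mL each final, 30 min RT dark; AlphaScreen read.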
HP1b chromo inh: blocks HP1-beta chromodomain binding to methylated histone tails. P83916. AlphaScreen HP1-beta / biotin-H3K9me3 peptide binding. Potency, µM (doses to about 114 µM), without a hit: at the highest dose activity change, negative = inhibition, most hits filed as inhibitors. 390,000 tested, 0.56% active. AID 540317; also: nearly all actives have a fitted effect of over 70% in size
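AlphaScreen: HP1-beta (50 nM) preformed 30 min with biotin-H3(1-18)K9me3 peptide (50 nM) in PBS pH 7.4, 0.01% Tween-20. Compound added for 30 min at RT, then streptavidin donor/nickel chelate acceptor beads (10 ug/mL) for 30 min.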
* hit, by the source's call; [ ] = another dose, or the depositor's remark. Calls follow the shape of the dose curve; as a rule, active = well fitted inhibition curve with a large enough effect; inconclusive = small, poorly fitted or top-dose-only effect; inactive = no such curve, though single readings can be large or run the other way. Potency is read from the fitted curve at half-maximal effect.

How did CCN(CC)CCCC(C)Nc1c2ccc(Cl)cc2nc2ccc(OC)cc12 (centres undefined) do in these assays?
G9a block: 8.4µM*; BAZ2B block: -34%

How did COc1ccc(CN2CCN(C(=O)c3ccccc3F)CC2)c(OC)c1OC do in these assays?
JMJD2A Tudor inh: 1.8µM*; HP1b chromo inh: inconclusive

Results for O=C(c1ccccc1-n1cccn1)N1CCc2c([nH]c3ccccc23)C1c1ccccn1 (centres undefined) ?
JMJD2A Tudor inh: inconclusive; G9a block: inconclusive; BAZ2B block: inconclusive; L3MBTL1 inh: -15%; HP1b chromo inh: -23%

What do the screens show for `COc1cccc(C(O)CC(N)=O)c1` (centres undefined)?
JMJD2A Tudor inh: -6%; G9a block: 9%[59 µM]; BAZ2B block: 4%; L3MBTL1 inh: inconclusive; HP1b chromo inh: 25%

How did S=c1[nH]c2ccccc2n2cccc12 do in these assays?
JMJD2A Tudor inh: 4%; G9a block: -3%; BAZ2B block: -1%; L3MBTL1 inh: 1%; HP1b chromo inh: 49%

Results for Cc1nnc(SCc2cc(=O)c3ccccc3[nH]2)s1 ?
JMJD2A Tudor inh: -19%; G9a block: 13%[59 µM]; BAZ2B block: 10%; HP1b chromo inh: 18%[57 µM]

Results for COc1ccccc1NCc1cccn1-c1nnc(N2CCCCCC2)s1 ?
JMJD2A Tudor inh: 45µM*; G9a block: inconclusive; BAZ2B block: -2%[57.1 µM]; HP1b chromo inh: -13%

How did COc1cccc(OCC(O)CN2CCN(C)CC2)c1 (centres undefined) do in these assays?
JMJD2A Tudor inh: 1µM*; G9a block: 25µM*; BAZ2B block: 50µM*; HP1b chromo inh: inconclusive

Results for CCCC(=O)N(Cc1cc(=O)[nH]c2ccccc12)c1ccccc1OC ?
JMJD2A Tudor inh: -15%; G9a block: 45µM*; BAZ2B block: -14%; HP1b chromo inh: 20%

What do the screens show for `CCCOc1ccccc1-c1nc(SCC(=O)c2ccccc2)n[nH]1`?
JMJD2A Tudor inh: -3%; G9a block: -34%[59 µM]; BAZ2B block: -7%; HP1b chromo inh: 46%

How did COc1cccc(Nc2nc(Nc3ccc(Cl)c(C(=O)O)c3)nc(C)c2[N+](=O)[O-])c1 do in these assays?
JMJD2A Tudor inh: inconclusive; G9a block: inconclusive; BAZ2B block: 50µM*; L3MBTL1 inh: -2%; HP1b chromo inh: -5%

How did CCOc1ccc(CCn2c3c(c(=O)[nH]c2=O)C(NC(=O)c2ccccc2)(C(F)(F)F)C(=O)N3)cc1OCC (centres undefined) do in these assays?
JMJD2A Tudor inh: -13%; G9a block: 2%[59 µM]; BAZ2B block: -15%; HP1b chromo inh: 42%

Results for O=C(NNc1ncnc2c1cnn2-c1ccccc1)c1cccc(Cl)c1 ?
JMJD2A Tudor inh: -21%; G9a block: inconclusive; BAZ2B block: 19%; HP1b chromo inh: 100%

How did CCCN1CCN(c2ncnc3sc(C(=O)Nc4cccc(Cl)c4C)c(C)c23)CC1 do in these assays?
JMJD2A Tudor inh: -26%; G9a block: 7%[12.7 µM]; BAZ2B block: -28%; HP1b chromo inh: 9%

What do the screens show for `COc1ccc(OCC(=O)OCC(=O)Nc2ccc3[nH]c(=O)[nH]c3c2)cc1`?
JMJD2A Tudor inh: -11%; G9a block: 8.9µM*; BAZ2B block: -4%; L3MBTL1 inh: 6%; HP1b chromo inh: 19%

How did CCCc1c(C(=O)N/N=C/c2cccc3ccccc23)nnn1-c1nonc1N do in these assays?
JMJD2A Tudor inh: -12%; G9a block: 18%; BAZ2B block: -14%; HP1b chromo inh: 45%

How did Cc1ccc2[nH]c(=O)c(CN(CCc3ccccc3)C(c3nnnn3Cc3ccco3)C(C)C)cc2c1 (centres undefined) do in these assays?
JMJD2A Tudor inh: inconclusive; G9a block: inconclusive; BAZ2B block: -30%; HP1b chromo inh: -14%

What do the screens show for `Cc1oc2ncnc(N3CCCCC3)c2c1C(=O)NCC1CCN(Cc2ccccc2F)CC1`?
JMJD2A Tudor inh: -12%; G9a block: -16%[59 µM]; BAZ2B block: 0%[57.1 µM]; HP1b chromo inh: 2%

What do the screens show for `COc1cccc(C2=NS(=O)(=O)N(C)C(C(=O)Nc3cccc(O)c3)=C2)c1`?
JMJD2A Tudor inh: -36%; G9a block: 14µM*; BAZ2B block: -37%; HP1b chromo inh: 7%

What do the screens show for `Clc1cccc(OCCn2cncn2)c1Cl`?
JMJD2A Tudor inh: -3%[11.4 µM]; G9a block: inconclusive; BAZ2B block: 56µM*; L3MBTL1 inh: 2%[11.4 µM]; HP1b chromo inh: -35%

Screening data deposited in PubChem by National Center for Advancing Translational Sciences (NCATS).
